Compound activity from PubChem BioAssay.
This is a sample that favours compounds with a hit; in the whole collection about 1.8% have one here.
GRK2 aptamer HTS: inhibitors of human GRK2 displacing RNA aptamer; inhibition of aptamer binding, % at 10 µM; AID 488847; 330,000 tested, 0.59% active; bead flow cytometry, FAM-aptamer displacement from GRK2; P25098;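 active = inhibition of aptamer binding above 40%, roughly 3 SD of noise, on plates passing a quality check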;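 note: median bead fluorescence of bound FAM aptamer so fluorescent compounds give negative values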
LANA-H2B inh: blocks KSHV LANA binding to histone H2A/H2B. Q9QR71. cell-free LANA-H2A/H2B peptide, fluorescence polarization. inhibition, % (concentration not given with the values). 320,000 tested, 0.6% active. AID 2629; in the data active = inhibition mostly above about 10%, no sharp cut-off; inactive = mostly below about 6.7%
VLA-4 inh: inhibition in a human VLA-4 binding assay; VLA-4 expressing cells, ligand binding flow cytometry; inhibition, % (about 7 µM as worked out from the volumes in the protocol); 330,000 tested, 0.2% active; AID 2557
Pemphigus Ab inh: blocks pemphigus antibody binding to human desmoglein-3 | P32926 | DSG3-coupled beads, scFv-anti-DSG3-GFP binding, flow cytometry; active compounds read low | binding (percent of control), % at 10 µM | 310,000 tested, 0.48% active | AID 588358;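 active = binding more than 3 SD below its plate's average and above zero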;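 note: hits lower antibody fragment binding to DSG3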
PKD1 kinase inh: blocks activity of human protein kinase D1 | Q15139 | inhibition, % (no concentration beside the values) | PKD1 kinase fluorescence polarization assay | 200,000 tested, 0.056% active
HDAC3 inh: human HDAC3 inhibition | 320,000 tested, 0.15% active | recombinant HDAC3, fluorogenic peptide/trypsin coupled, fluorescence | inhibition, % at 8.3 µM | O15379; in the data active = inhibition above about 26%, passing the limit was not always enough
* hit, by the source's call. Cut-off read from the data, not from the text of the source, unless noted: active = inhibition above about 50%; inactive = the rest.

How did Nc1nc(N2CCN(Cc3ccccc3)CC2)n[nH]1 do in these assays?
GRK2 aptamer HTS: 1; LANA-H2B inh: 1; VLA-4 inh: -3; Pemphigus Ab inh: 79*; PKD1 kinase inh: 6; HDAC3 inh: -3

How did COc1ccc(C2=NOC(C(=O)O)C2)cc1 (centres undefined) do in these assays?
GRK2 aptamer HTS: 4; LANA-H2B inh: 11; VLA-4 inh: -20; Pemphigus Ab inh: 100; PKD1 kinase inh: -10; HDAC3 inh: 3

Results for CC(c1nc2ccccc2c(=O)[nH]1)N1CCOCC1 (centres undefined) ?
GRK2 aptamer HTS: 0; LANA-H2B inh: 1; VLA-4 inh: 13; Pemphigus Ab inh: 108; PKD1 kinase inh: -6; HDAC3 inh: 4

Results for O=C(Nc1ccccc1)OCc1cc(-c2ccccc2Cl)on1 ?
GRK2 aptamer HTS: 0; LANA-H2B inh: 31*; VLA-4 inh: 6; Pemphigus Ab inh: 105; PKD1 kinase inh: 6; HDAC3 inh: 4

Results for CN1CC=C2C(C#N)=C(N)C(C#N)(C#N)[C@H](c3ccoc3)[C@H]2C1 ?
GRK2 aptamer HTS: 1; LANA-H2B inh: 18*; VLA-4 inh: -18; Pemphigus Ab inh: 101; PKD1 kinase inh: 5; HDAC3 inh: -13

Results for Cc1nc(Nc2ccccc2F)c2oc3ccccc3c2n1 ?
GRK2 aptamer HTS: 6; LANA-H2B inh: 1; VLA-4 inh: 8; Pemphigus Ab inh: 100; HDAC3 inh: -3

How did CC(=O)Nc1ccc2nc(-c3cccs3)[nH]c2c1 do in these assays?
GRK2 aptamer HTS: 4; LANA-H2B inh: -1; VLA-4 inh: 94*; Pemphigus Ab inh: 96; PKD1 kinase inh: 0; HDAC3 inh: -158

Results for Fc1c(F)c(F)c(N/N=C/c2c[nH]c3ccccc23)c(F)c1F ?
GRK2 aptamer HTS: 8; LANA-H2B inh: -3; VLA-4 inh: 11; Pemphigus Ab inh: 96; PKD1 kinase inh: 2; HDAC3 inh: 32*

How did Cn1c(SCc2ccccc2)nnc1-c1ccc2c(c1)OCO2 do in these assays?
GRK2 aptamer HTS: 1; LANA-H2B inh: 4; VLA-4 inh: 6; PKD1 kinase inh: -12; HDAC3 inh: -4

How did CC(C)(C)c1ccc(-c2nc(O)c(CC(=O)O)s2)cc1 do in these assays?
GRK2 aptamer HTS: 51*; LANA-H2B inh: 3; VLA-4 inh: -6; HDAC3 inh: 5

How did CCCCc1ccc(Nc2nc(N3CCOCC3)nc(N3CCOCC3)n2)cc1 do in these assays?
GRK2 aptamer HTS: 4; LANA-H2B inh: 21*; VLA-4 inh: -1; Pemphigus Ab inh: 123; HDAC3 inh: -2

What do the screens show for `COc1ccc(N2CCN(S(=O)(=O)CCNC(=O)c3cc(=O)c4ccccc4o3)CC2)cc1`?
GRK2 aptamer HTS: 0; LANA-H2B inh: -3; VLA-4 inh: 7; Pemphigus Ab inh: -12*; HDAC3 inh: -1

What do the screens show for `CN(c1ccc(OCC(=O)OCC(=O)c2c(N)n(C)c(=O)n(C)c2=O)cc1)S(=O)(=O)c1ccc2ccccc2c1`?
GRK2 aptamer HTS: 0; LANA-H2B inh: -1; VLA-4 inh: 3; Pemphigus Ab inh: 97*; PKD1 kinase inh: 14; HDAC3 inh: 5

How did CCOC(=O)c1c(NC(=O)COC(=O)CC(NC(C)=O)c2ccccc2)sc(C(=O)NC)c1C (centres undefined) do in these assays?
GRK2 aptamer HTS: 1; LANA-H2B inh: 5; VLA-4 inh: 1; Pemphigus Ab inh: 111; HDAC3 inh: 7

How did Cc1ccc(S(=O)(=O)Oc2ccccc2/C=N/NC(N)=S)cc1 do in these assays?
GRK2 aptamer HTS: 12; LANA-H2B inh: 0; VLA-4 inh: -4; Pemphigus Ab inh: 104; PKD1 kinase inh: -3; HDAC3 inh: -5

What do the screens show for `COC(=O)C1CCN(C(=O)c2ccc(SC)cc2OC)CC1`?
GRK2 aptamer HTS: 2; LANA-H2B inh: 12*; VLA-4 inh: 10; Pemphigus Ab inh: 105; PKD1 kinase inh: -7; HDAC3 inh: 4

What do the screens show for `CCOc1ccc(/C=N/OCC(=O)Nc2cc(C)on2)cc1`?
GRK2 aptamer HTS: 1; LANA-H2B inh: 21*; VLA-4 inh: -6; Pemphigus Ab inh: 101; PKD1 kinase inh: -2; HDAC3 inh: 2

What do the screens show for `CCOC(=O)C(C)(C)Oc1ccc(Cl)cc1`?
GRK2 aptamer HTS: 2; LANA-H2B inh: -4; VLA-4 inh: 0; Pemphigus Ab inh: 114; HDAC3 inh: -3

Results for CC(CN)(NS(=O)(=O)c1ccccc1)c1ccccc1 (centres undefined) ?
GRK2 aptamer HTS: 0; LANA-H2B inh: 6; VLA-4 inh: -2; Pemphigus Ab inh: 94; HDAC3 inh: -4
